From ChEMBL document CHEMBL3988442, “University of Dundee, Small-Polar-MMV Screening Library” (2021)
For part of these data: Results with a measured potency or affinity are listed apart.

Assays:
Set-up in all cases: scale not given: direction of the effect not stated beside the values
[1] = molecular target: Protein translocase subunit SecA (Escherichia coli (strain K12)) (UniProt P10408); experiment: Assay to Identify E. coli SecA ATPase Inhibitors; assay type: functional; conditions: 30 µM
[2] = molecular target: T1, Ubiquitin-activating enzyme e1, putative (Leishmania donovani (strain BPK282A1)) (UniProt E9BSI1); experiment: Leishmania donovani Ubiquitin Activating Enzyme (LdE1); assay type: functional; conditions: 30 µM
T1 sequence (whole entry): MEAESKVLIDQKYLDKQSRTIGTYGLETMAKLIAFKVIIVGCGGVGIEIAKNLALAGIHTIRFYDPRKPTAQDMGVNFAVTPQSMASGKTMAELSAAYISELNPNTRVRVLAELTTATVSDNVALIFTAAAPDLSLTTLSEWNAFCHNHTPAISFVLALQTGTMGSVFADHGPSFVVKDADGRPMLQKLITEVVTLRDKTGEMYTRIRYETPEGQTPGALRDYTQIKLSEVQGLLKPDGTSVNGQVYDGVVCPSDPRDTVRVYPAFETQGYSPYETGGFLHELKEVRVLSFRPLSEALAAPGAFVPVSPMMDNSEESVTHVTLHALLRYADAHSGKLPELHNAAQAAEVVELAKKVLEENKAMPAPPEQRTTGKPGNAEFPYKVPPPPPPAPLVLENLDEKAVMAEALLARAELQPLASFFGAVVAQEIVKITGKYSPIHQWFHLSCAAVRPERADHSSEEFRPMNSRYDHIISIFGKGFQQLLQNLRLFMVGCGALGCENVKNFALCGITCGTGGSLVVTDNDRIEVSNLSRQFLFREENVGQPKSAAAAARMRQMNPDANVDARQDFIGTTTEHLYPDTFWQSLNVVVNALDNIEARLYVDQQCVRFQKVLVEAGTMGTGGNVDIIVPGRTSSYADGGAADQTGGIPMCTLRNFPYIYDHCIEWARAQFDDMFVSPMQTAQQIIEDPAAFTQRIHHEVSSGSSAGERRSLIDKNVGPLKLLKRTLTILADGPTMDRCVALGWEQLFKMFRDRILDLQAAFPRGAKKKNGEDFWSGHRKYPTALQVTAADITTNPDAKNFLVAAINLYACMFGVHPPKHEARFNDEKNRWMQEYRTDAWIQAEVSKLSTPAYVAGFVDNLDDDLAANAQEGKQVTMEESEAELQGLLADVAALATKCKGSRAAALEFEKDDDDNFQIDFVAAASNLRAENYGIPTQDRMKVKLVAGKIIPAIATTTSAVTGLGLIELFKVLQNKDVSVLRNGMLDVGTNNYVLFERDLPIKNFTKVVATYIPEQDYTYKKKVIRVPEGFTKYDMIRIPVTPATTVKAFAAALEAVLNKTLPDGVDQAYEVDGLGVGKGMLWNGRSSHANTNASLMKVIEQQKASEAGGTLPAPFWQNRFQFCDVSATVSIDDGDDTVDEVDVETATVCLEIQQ

[3] = molecular target: AMP-activated protein kinase, AMPK (Homo sapiens) (UniProt P54646+O43741+P54619+Q9UGJ0+Q9Y478+Q13131+Q9UGI9); experiment: AMP-dependent Kinase enzyme assay. An in vitro enzyme assay that detects ADP turnover that is directly proportional to AMPK activity. This uses naive AMPK that is activated during the assay with MK-8722; assay type: functional; conditions: 30 µM
[4] = molecular target: Sialic acid-binding Ig-like lectin 9 (Homo sapiens) (UniProt Q9Y336); experiment: Hs-Siglec9 ALPHAscreen SOP 20170721; conditions: 10 µM
Trypanosoma cruzi = experiment: Trypanosoma cruzi phosphomannomutase and mannose-1-phosphate guanylyltransferase assay; assay type: functional; conditions: 10 µM
[5] = molecular target: T2, Arginase-2, mitochondrial (Homo sapiens) (UniProt P78540); experiment: in vitro enzyme assay to detect the production of urea directly proportional to the activity of Arginase II; assay type: functional; conditions: 33.3 µM; also: in the data most compounds retested in dose-response had high values
T2 sequence (whole entry): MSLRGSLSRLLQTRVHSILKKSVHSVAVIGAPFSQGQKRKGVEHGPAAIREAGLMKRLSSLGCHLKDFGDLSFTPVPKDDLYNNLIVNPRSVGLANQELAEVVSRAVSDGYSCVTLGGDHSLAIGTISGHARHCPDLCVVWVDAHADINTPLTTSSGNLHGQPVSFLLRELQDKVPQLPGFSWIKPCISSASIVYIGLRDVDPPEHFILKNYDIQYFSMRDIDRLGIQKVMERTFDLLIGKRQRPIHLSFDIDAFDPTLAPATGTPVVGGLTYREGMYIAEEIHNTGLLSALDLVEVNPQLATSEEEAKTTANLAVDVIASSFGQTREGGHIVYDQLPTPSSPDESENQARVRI

[6] = molecular target: T3, Proteasome subunit beta (Trypanosoma cruzi) (UniProt O96673); experiment: Trypanosoma cruzi proteasome chymotrypsin-like activity (TcProtChymo) assay.; also: in the data most compounds retested in dose-response had high values; assay type: functional; conditions: 9.37 µM
T3 sequence (whole entry): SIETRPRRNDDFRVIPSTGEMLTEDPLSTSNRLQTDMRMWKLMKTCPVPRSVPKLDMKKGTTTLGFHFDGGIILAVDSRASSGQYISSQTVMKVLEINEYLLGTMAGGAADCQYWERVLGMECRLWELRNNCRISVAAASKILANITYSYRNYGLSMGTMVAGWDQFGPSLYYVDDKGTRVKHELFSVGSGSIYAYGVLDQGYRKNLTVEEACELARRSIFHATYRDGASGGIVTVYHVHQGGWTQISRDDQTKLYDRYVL

Homo sapiens = organism: Homo sapiens; experiment: To identify inhibition of the IFN signalling (Jak-Stat) pathway via expression of an eGFP reporter gene under the control of an IFN-stimulated response element (ISRE) containing MxA promoter.; assay type: functional; conditions: 30 µM
[7] = molecular target: T4, Tyrosyl-tRNA synthetase, putative (Trypanosoma cruzi (strain CL Brener)) (UniProt Q4DSP6); experiment: Trypanosoma cruzi tyrosyl tRNA synthetase (TcYRS) _High Tyrosine SOP; assay type: functional; conditions: 30 µM; also: in the data most compounds retested in dose-response had high values
T4 sequence (whole entry): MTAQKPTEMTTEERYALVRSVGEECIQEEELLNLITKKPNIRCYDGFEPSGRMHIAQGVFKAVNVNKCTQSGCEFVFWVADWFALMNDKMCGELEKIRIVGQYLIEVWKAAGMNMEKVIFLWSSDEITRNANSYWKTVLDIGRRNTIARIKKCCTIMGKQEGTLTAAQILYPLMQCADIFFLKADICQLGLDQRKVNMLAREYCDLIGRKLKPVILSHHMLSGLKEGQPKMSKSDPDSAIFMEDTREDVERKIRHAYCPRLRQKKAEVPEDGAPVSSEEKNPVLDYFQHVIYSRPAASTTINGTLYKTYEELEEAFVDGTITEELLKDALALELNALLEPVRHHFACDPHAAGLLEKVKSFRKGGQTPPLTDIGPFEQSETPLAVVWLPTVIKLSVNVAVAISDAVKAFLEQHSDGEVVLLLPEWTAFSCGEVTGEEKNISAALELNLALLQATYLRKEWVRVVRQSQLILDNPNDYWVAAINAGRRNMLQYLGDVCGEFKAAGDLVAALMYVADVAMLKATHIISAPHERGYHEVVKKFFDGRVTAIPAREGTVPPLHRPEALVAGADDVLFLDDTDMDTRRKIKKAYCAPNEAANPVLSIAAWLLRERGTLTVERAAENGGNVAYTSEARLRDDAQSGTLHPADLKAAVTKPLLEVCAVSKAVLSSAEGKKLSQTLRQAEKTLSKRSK

[8] = molecular target: T4, Tyrosyl-tRNA synthetase, putative (Trypanosoma cruzi (strain CL Brener)); experiment: Trypanosoma cruzi tyrosyl tRNA synthetase (TcYRS) SOP; assay type: functional; conditions: 30 µM
[9] = molecular target: Chromo domain-containing protein 1 (Saccharomyces cerevisiae (strain ATCC 204508 / S288c) (Baker's yeast)) (UniProt P32657); experiment: ScCHD-1 Enzyme Inhibition Assay; assay type: functional; conditions: 30 µM; also: in the data most compounds retested in dose-response had high values
Chromo domain-containing protein 1 (Saccharomyces cerevisiae (strain ATCC 204508 / S288c) (Baker's yeast)), sequence (P32657 whole entry, the tested form may be a part): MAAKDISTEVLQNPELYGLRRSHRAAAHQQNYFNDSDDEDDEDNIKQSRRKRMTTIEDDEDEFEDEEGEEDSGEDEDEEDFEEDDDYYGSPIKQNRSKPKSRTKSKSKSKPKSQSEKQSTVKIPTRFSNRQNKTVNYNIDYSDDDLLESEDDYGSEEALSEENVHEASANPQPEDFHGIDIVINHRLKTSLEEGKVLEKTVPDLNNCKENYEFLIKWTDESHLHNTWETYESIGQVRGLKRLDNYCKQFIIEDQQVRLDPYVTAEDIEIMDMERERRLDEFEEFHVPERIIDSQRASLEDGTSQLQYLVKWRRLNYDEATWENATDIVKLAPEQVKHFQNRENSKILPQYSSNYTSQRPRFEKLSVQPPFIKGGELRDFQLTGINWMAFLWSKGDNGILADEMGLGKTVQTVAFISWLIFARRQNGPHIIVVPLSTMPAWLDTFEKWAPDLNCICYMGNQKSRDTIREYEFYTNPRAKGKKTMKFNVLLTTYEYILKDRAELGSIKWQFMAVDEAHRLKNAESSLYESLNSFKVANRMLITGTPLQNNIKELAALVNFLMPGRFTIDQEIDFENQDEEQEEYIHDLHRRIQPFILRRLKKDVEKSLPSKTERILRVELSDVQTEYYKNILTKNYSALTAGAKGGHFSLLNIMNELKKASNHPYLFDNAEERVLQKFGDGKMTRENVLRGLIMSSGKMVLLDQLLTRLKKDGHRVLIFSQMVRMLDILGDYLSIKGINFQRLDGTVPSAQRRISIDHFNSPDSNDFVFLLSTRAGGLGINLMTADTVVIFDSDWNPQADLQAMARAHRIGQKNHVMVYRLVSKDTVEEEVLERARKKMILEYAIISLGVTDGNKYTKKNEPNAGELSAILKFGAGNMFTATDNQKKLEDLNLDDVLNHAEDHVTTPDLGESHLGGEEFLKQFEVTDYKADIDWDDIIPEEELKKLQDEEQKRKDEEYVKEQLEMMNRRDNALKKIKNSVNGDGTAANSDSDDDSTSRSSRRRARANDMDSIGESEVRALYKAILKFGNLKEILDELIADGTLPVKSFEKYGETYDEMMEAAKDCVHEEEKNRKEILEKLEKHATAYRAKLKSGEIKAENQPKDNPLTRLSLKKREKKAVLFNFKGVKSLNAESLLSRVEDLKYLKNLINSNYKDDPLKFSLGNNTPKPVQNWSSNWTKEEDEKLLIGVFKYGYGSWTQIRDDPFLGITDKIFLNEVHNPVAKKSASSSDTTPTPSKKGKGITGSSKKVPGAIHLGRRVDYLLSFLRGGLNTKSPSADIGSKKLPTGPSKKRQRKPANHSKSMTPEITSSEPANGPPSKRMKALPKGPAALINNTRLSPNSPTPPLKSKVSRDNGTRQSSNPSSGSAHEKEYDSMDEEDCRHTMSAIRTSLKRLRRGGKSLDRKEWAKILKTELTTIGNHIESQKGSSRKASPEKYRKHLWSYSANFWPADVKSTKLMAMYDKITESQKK

Sialic acid-binding Ig-like lectin 9 (Homo sapiens), sequence (Q9Y336 whole entry): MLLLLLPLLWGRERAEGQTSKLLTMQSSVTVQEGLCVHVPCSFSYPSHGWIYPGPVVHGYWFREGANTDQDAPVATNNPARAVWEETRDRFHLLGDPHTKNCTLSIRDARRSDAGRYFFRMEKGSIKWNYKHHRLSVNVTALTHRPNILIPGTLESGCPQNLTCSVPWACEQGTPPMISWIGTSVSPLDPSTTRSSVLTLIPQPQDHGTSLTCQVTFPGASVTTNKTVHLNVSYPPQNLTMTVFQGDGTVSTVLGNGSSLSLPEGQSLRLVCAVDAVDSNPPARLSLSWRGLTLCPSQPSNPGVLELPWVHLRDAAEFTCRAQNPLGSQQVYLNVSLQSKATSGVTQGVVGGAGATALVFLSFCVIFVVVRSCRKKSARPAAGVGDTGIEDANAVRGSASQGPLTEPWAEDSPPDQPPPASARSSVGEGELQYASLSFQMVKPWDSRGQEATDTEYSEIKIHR
Protein translocase subunit SecA (Escherichia coli (strain K12)), sequence (P10408 whole entry): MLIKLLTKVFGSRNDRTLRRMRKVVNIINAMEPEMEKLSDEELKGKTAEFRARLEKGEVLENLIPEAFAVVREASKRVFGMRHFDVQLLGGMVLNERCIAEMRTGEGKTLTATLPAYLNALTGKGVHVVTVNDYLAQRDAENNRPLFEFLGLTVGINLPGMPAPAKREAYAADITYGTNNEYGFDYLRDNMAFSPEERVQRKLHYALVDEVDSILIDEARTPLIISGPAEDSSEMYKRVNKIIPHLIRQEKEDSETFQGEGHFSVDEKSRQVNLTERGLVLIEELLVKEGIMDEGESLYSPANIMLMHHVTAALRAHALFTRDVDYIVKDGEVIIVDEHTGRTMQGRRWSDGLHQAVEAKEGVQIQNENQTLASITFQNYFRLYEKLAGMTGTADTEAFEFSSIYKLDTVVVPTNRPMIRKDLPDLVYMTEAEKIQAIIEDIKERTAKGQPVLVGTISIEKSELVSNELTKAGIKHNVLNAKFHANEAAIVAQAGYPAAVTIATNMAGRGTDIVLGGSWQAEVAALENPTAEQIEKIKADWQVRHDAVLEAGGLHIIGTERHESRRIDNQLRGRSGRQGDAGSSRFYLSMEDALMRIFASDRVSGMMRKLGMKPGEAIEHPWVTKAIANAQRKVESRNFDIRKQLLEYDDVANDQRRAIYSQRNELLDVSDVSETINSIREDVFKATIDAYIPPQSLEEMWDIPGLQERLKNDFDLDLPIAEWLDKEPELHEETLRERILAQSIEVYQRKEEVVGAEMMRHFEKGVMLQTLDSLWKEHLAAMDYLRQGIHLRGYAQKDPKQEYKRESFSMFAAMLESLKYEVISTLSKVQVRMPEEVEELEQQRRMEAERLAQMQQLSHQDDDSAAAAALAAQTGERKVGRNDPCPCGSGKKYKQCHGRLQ

Row | SMILES | Percent Effect [1] | Percent Effect [2] | Percent Effect [3] | Percent Effect [4] | Percent Effect (Trypanosoma cruzi) | Percent Effect [5] | Percent Effect [6] | Percent Effect (Homo sapiens) | Percent Effect [7] | Percent Effect [8] | Percent Effect [9]
1 | COc1ccc(S(=O)(=O)N2CCCC3(CCCN3S(C)(=O)=O)C2)cc1 (stereo unspecified) | -2.95% | 10.8% | -2.61% | -2.37% | -8.31% | -2.73% | 12.3% | 7.81% | 0% | 8.64% | -3.67%
2 | CN(C)C(=O)CNC(=O)CCn1ncc2c(Cl)cccc21 | -5.52% | 4% | 2.92% | 1.65% | 3.73% | -7.57% | 14.1% | 16.1% | 2.12% | 7.69% | -12.3%
3 | Cc1occc1C(=O)N1CCC2(CCN(Cc3nccs3)C2)CC1 | -3.24% | 2.6% | 0.489% | 3.8% | 3.83% | -8.28% | -1.66% | -23.6% | 0% | -3.7% | 6.12%
4 | CC(=O)N1CCCCC1c1nc(N)ncc1-c1ccccc1 (stereo unspecified) | -3.36% | 13.3% | 9.28% | -4.89% | 5.32% | 19.8% | 6.78% | 8.42% | 6.38% | 14.1% | -3.68%
5 | Cc1oc(C)c(C(=O)NCc2cccc(NC(=O)CN(C)C)c2)c1C | -4.78% | -3.8% | -0.508% | -0.734% | 1.95% | -1.94% | 0.172% | -3.06% | 1.04% | 7.59% | 7.97%
6 | NC(=O)CCOc1nc(-c2ccccc2Cl)no1 | -6.94% | 2.74% | -11.9% | 31.6% | 8.23% | -1.82% | 8.87% | -2.22% | 4.3% | 15% | -6.33%
7 | Cc1ccc(C(=O)N2CCN(CC(O)c3ccc(F)cc3)CC2)s1 (stereo unspecified) | -2.93% | 7.89% | 6.49% | 18.1% | -0.564% | 0.766% | 4.34% | 13.7% | 5.39% | 9.76% | -0.68%
8 | CCOc1ccc(-n2nnc(C(=O)O)c2-c2ccccn2)cc1 | -1.24% | 7.89% | 4.82% | -2.3% | 0.487% | 0% | 29.2% | 5.63% | 3.19% | 13% | -4.17%
9 | O=S(=O)(c1ccccc1)N1CCN(CCn2ccnc2)CC1 | -6.59% | 2.74% | -6.09% | -6.85% | 0.979% | 3.64% | 7.28% | 6.13% | 6.45% | 7.5% | -3.52%
10 | O=C1NCCN1C1CCCN(Cc2nnc(-c3ccc(F)cc3)o2)C1 (stereo unspecified) | -1.01% | 2.7% | -4.34% | 16.6% | 6.04% | 2.03% | 9.7% | -7.13% | 3.96% | 15.8% | -2.67%
11 | Cc1cc(N2CCCN(C(=O)Cc3ccc(O)c(Cl)c3)CC2)ccn1 | -3.42% | 13.7% | -3.37% | 6.51% | 2.18% | 0.399% | 22.2% | -10.9% | 8.33% | 18.5% | -1.79%
12 | CCCOc1ccc(NC(=O)NCCC(=O)N(C)C)cc1Cl | -2.86% | 13.7% | -18.2% | 4.95% | 4.5% | 0.909% | 19% | 12.8% | 4.3% | 12.5% | -6.34%
13 | COCC(=O)NCc1cccc(Br)c1 | -0.913% | 18.4% | -5.98% | -7.74% | 4.89% | 1.92% | 11.4% | 13.3% | 4.41% | 19.5% | -12.7%
14 | Cc1cc(C)c(CNC(=O)NCC(O)c2cccc(F)c2)c(=O)[nH]1 (stereo unspecified) | -7% | 7.89% | 0.0351% | 13.9% | -0.0934% | -3.96% | 7.36% | 7.32% | 9.36% | 13.6% | -1.76%
15 | CC(=O)N(Cc1ncc(C)o1)C1CCN(Cc2cccc(C#N)c2)C1 (stereo unspecified) | -5.59% | 5.41% | -3.95% | 9.41% | -2.44% | -1.74% | 5.24% | 5.84% | 0% | 1.24% | -0.172%
16 | Cc1cnn(C2CCCN(C(=O)c3cccc(Cn4ccnc4)c3)C2)c1 (stereo unspecified) | -1.7% | 13.9% | -5.85% | -7.26% | 2.36% | -4.09% | 17.3% | 25.8% | 1.04% | 10.1% | -30.4%
17 | CCOc1ccc(NC(=O)CN2CCN(c3nccn3C)CC2)cc1 | 0.133% | 10.4% | 0.177% | -1.93% | 7.79% | -3.23% | 15.5% | -6.28% | 9.52% | 14.1% | -9%
18 | COc1cccc(CNCCc2cc(F)cc3c2OCOC3)c1 | -2.14% | 1.39% | -14.2% | 27% | 6.51% | 3.53% | 8.42% | 1.36% | 0% | 5.13% | -4.8%
19 | O=C(O)CC1CN(Cc2ccccc2)CCO1 (stereo unspecified) | -6.06% | 5.41% | 5.19% | -3.59% | -5.27% | 2.08% | 14.3% | 6.89% | 8.91% | 8.54% | -5.29%
20 | O=C(NCc1ccccc1CN1CCC(O)CC1)Nc1cccnc1 | -1.42% | -5.41% | -1.33% | 2.18% | 0.193% | 2.38% | 8.79% | -8.19% | 1.59% | -2.44% | -1.85%
21 | CN(C)CCNC(=O)c1cc(-c2cnc(N3CCCC3)nc2)cn1C | -6.55% | 5.33% | 9.86% | -3.71% | -0.197% | -1.17% | 0.0881% | 45.6% | 0% | -6.41% | -10.7%
